Reference: PubChem BioAssay
Measured potencies and affinities stand elsewhere. Results filed as inconclusive are left out. Active and inactive are the calls of the source. Unless noted, how the calls were made is not given here.

Assays:
[1] = cytotoxicity in PAX8-dependent RMG-1 cells, dose response, cell-based, cherry-pick (AID 687029;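 active means signal drop whose fitted half-maximal concentration is at most twice the top valid dose, in every test run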;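 further: cells exposed to compound for 96 hours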); conditions: RMG-1 viability, CellTiterGlo ATP luminescence, 96 h; series mostly up to 35 µM
[2] = cytotoxicity in IOSE-T80 ovarian epithelial cells, dose response, selectivity assay for PAX8 inhibitor project, cell-based, cherry-pick (AID 687032;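 active means fitted half-maximal concentration for viability loss no higher than twice the top valid dose, in every repeat run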;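 further: cells exposed to compound for 96 h before reading; 0% = neutral control wells and -100% = 2 µM mitoxantrone kill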); conditions: CellTiterGlo ATP luminescence, 96 h; series mostly up to 35 µM
[3] = inhibitors of CMV-promoter luciferase reporter, dose response, counter-screen for Pax8 inhibitor project, cell-based, HEK293, luminescence, dry powder (AID 743020;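 active means signal-lowering compounds whose fitted half-maximal concentration is at or below twice the top tested dose in every run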;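 further: HEK293 cells stably expressing the CMV luciferase reporter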); conditions: SteadyGlo luminescence, 24 h; series mostly up to 35 µM
[4] = non-specific cell cytotoxicity, dose response, cytotoxicity control for PAX8 inhibitor project, plate reader, dry powder samples (AID 743021); conditions: cell line, non-specific cytotoxicity counter-screen; series mostly up to 35 µM
[5] = IGROV1 ovarian cancer cell cytotoxicity, dose response, PAX8 inhibitor project, plate reader, dry powder samples (AID 743043); conditions: series mostly up to 35 µM;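 further: more negative means fewer viable cells or more cytotoxicity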
[6] = IOSE-T80 ovarian epithelial cell cytotoxicity, dose response, cytotoxicity control for PAX8 inhibitor project, plate reader, dry powder samples (AID 743045); conditions: IOSE-T80 ovarian epithelial cells; series mostly up to 35 µM;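 further: 0% = neutral control median and -100% = positive control median; more negative values mean more cell killing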
[7] = A2780 ovarian cancer cell cytotoxicity, dose response, cytotoxicity control, plate reader, dry powder samples (AID 743046); conditions: series mostly up to 35 µM;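 further: 0% = neutral control wells and -100% = cytotoxic reference compound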
[8] = cytotoxicity in OVCAR8 ovarian cancer cells, dose response, PAX8 project, cell-based, plate reader, dry powder samples (AID 743197); conditions: series mostly up to 35 µM
[9] = NIH:OVCAR-3 ovarian cancer cell cytotoxicity, dose response, PAX8 inhibitor project, plate reader, dry powder samples (AID 743044); conditions: NIH:OVCAR-3 ovarian cancer cell viability; max activity: at 35 µM, active compounds read low unless noted; series mostly up to 50 µM

Measured: max activity

COc1cccc(S(=O)(=O)N2CCCCN3[C@@H](CO)[C@@H](c4ccc(C#CCC(C)C)cc4)[C@@H]3C2)c1
not listed: [9]
inactive: all other assays above

O=C(Nc1ccc(F)cc1)N[C@H]1CC[C@H](CCNC(=O)c2cc(Cl)cc(Cl)c2)O[C@H]1CO
not listed: [9]
inactive: all other assays above

C[C@@H]1CN([C@H](C)CO)C(=O)c2cc(NS(=O)(=O)c3ccc(Cl)cc3)ccc2O[C@@H](C)CCCCO[C@H]1CN(C)S(=O)(=O)c1ccc(F)cc1
inactive: [1] | [2] | [3] | [4] | [9] 26.2% [at 1 µM, active compounds read low] | [6]

C[C@@H]1CN([C@H](C)CO)C(=O)c2cc(NC(=O)Nc3ccc(F)cc3)ccc2O[C@@H](C)CCCCO[C@H]1CN(C)C(=O)NC1CCCCC1
not listed: [9]
inactive: all other assays above

O=C(C[C@@H]1C[C@H]2c3cc(NC(=O)Nc4ccc(C(F)(F)F)cc4)ccc3O[C@H]2[C@H](CO)O1)NCc1ccc(Cl)cc1
not listed: [9]
inactive: all other assays above

C[C@@H]1CN([C@@H](C)CO)C(=O)c2cc(NS(=O)(=O)c3cccs3)ccc2O[C@@H](C)CCCCO[C@H]1CN(C)Cc1ccc(C(F)(F)F)cc1
not listed: [9]
inactive: all other assays above

C[C@H]1CN([C@@H](C)CO)S(=O)(=O)c2ccc(C#Cc3ccc(F)cc3)cc2O[C@@H]1CN(C)C(=O)NC1CCCCC1
not listed: [9]
inactive: all other assays above

COc1ccc(C#Cc2ccc([C@@H]3[C@H](CO)N4CCCCN(C(=O)Nc5ccc(F)cc5)C[C@@H]34)cc2)cc1
inactive: [1] | [2] | [3] | [4] | [9] -123% [at 30 µM, active compounds read low] | [6]

C[C@H]1CCCCO[C@@H](CN(C)Cc2ccc3c(c2)OCO3)[C@@H](C)CN([C@@H](C)CO)C(=O)c2cc(NC(=O)Nc3ccc(F)cc3)ccc2O1
not listed: [9]
inactive: all other assays above

COc1ccc(S(=O)(=O)Nc2ccc3c(c2)C(=O)N([C@@H](C)CO)C[C@@H](C)[C@@H](CN(C)Cc2ccc(C(F)(F)F)cc2)OCCCC[C@@H](C)O3)cc1
not listed: [6] | [8] | [9]
inactive: all other assays above

C[C@@H]1CN([C@@H](C)CO)C(=O)Cc2cc(NC(=O)Nc3ccc(C(F)(F)F)cc3)ccc2O[C@H]1CN(C)C(=O)NC1CCCCC1
not listed: [9]
inactive: all other assays above

C[C@H](CO)N1C[C@H](C)[C@H](CN(C)CC2CCCCC2)Oc2ccc(NS(=O)(=O)c3ccc(Cl)cc3)cc2CC1=O
not listed: [9]
inactive: all other assays above

C[C@@H]1CN([C@H](C)CO)S(=O)(=O)c2ccc(C#Cc3ccc(F)cc3)cc2O[C@H]1CN(C)C(=O)NC1CCCCC1
not listed: [9]
inactive: all other assays above

C[C@H](CO)N1C[C@H](C)[C@H](CN(C)Cc2ccc(Cl)c(Cl)c2)OCCCC[C@H](C)Oc2ccc(NS(=O)(=O)c3ccc(F)cc3)cc2C1=O
not listed: [9]
inactive: all other assays above

COc1ccccc1S(=O)(=O)N1CC[C@H]2[C@@H](CO)N(C)c3ccc(-c4ccc(C#N)cc4)cc3[C@H]21
not listed: [7] | [9]
inactive: all other assays above

C[C@H]1CN([C@@H](C)CO)C(=O)c2c(c3ccccc3n2C)-c2ccccc2CO[C@@H]1CN(C)S(=O)(=O)c1ccsc1
not listed: [7] | [9]
inactive: all other assays above

COc1ccc(-c2ccc3c(c2)[C@H]2[C@H](CCN2S(=O)(=O)c2ccc(OC)cc2)[C@@H](CO)N3C)cc1
not listed: [6] | [8] | [9]
inactive: all other assays above

O=S(=O)(c1ccccc1F)N1CC[C@H]2[C@H](CO)Nc3ccc(C4=CCCCC4)cc3[C@H]21
not listed: [6] | [8] | [9]
inactive: all other assays above

C[C@@H]1CCCCO[C@H](CN(C)Cc2ccccc2)[C@H](C)CN([C@@H](C)CO)C(=O)c2cc(NC(=O)Nc3ccc(C(F)(F)F)cc3)ccc2O1
not listed: [6] | [9]
inactive: all other assays above

CC(C)NC(=O)N(C)C[C@H]1OCCCC[C@H](C)Oc2ccc(NC(=O)Nc3ccc(C(F)(F)F)cc3)cc2C(=O)N([C@H](C)CO)C[C@@H]1C
not listed: [9]
inactive: all other assays above

C[C@H]1CN([C@@H](C)CO)C(=O)Cc2cc(NC(=O)Nc3ccc(F)cc3)ccc2O[C@H]1CN(C)Cc1ccc(Cl)c(Cl)c1
not listed: [9]
inactive: all other assays above

COc1ccccc1-c1ccc2c(c1)[C@@H]1[C@@H](CCN1S(=O)(=O)c1ccccc1F)[C@H](CO)N2
not listed: [9]
inactive: all other assays above

Cc1ccc(-c2ccc([C@H]3[C@@H](CO)N4CCCCN(C(=O)Nc5cccc(F)c5)C[C@H]34)cc2)cc1
not listed: [7] | [9]
inactive: all other assays above

C[C@H](O)C#Cc1ccc2c(c1)O[C@@H](CN(C)Cc1ccc(-c3ccccc3)cc1)[C@H](C)CN([C@H](C)CO)S2(=O)=O
not listed: [6] | [8] | [9]
inactive: all other assays above

CS(=O)(=O)N1CC(=O)N2[C@H](CO)[C@H](c3ccc(C#CCC4CCCC4)cc3)[C@H]2C1
not listed: [7] | [9]
inactive: all other assays above

COc1ccc(CN(C)C[C@@H]2OCCCC[C@H](C)Oc3ccc(NC(=O)Nc4ccc(C(F)(F)F)cc4)cc3C(=O)N([C@H](C)CO)C[C@@H]2C)cc1
not listed: [9]
inactive: all other assays above

COc1cccc(-c2ccc3c(c2)[C@H]2[C@H](CCN2C(=O)NC2CCCCC2)[C@@H](CO)N3C)c1
not listed: [7] | [9]
inactive: all other assays above

C[C@@H]1CN([C@H](C)CO)C(=O)c2cccc(NC(=O)Nc3cccc4ccccc34)c2O[C@H]1CN(C)C(=O)Nc1ccc(C(F)(F)F)cc1
not listed: [9]
inactive: all other assays above

C[C@@H]1CCCCO[C@H](CN(C)Cc2ccc(C(=O)Nc3ccccc3N)cc2)[C@@H](C)CN([C@@H](C)CO)C(=O)c2cc(NS(=O)(=O)c3ccc(Cl)cc3)ccc2O1
not listed: [6] | [8] | [9]
inactive: all other assays above

C[C@H](CO)N1C[C@H](C)[C@@H](CN(C)Cc2ccc(C(F)(F)F)cc2)OCCCC[C@H](C)Oc2ccc(NC(=O)Cc3ccccc3)cc2C1=O
not listed: [9]
inactive: all other assays above

C[C@@H]1CCCCO[C@@H](CN(C)S(=O)(=O)c2ccc(Cl)cc2)[C@H](C)CN([C@@H](C)CO)C(=O)c2cc(N(C)C)ccc2O1
not listed: [9]
inactive: all other assays above

C[C@@H]1CCCCO[C@@H](CN(C)Cc2ccc(C(F)(F)F)cc2)[C@H](C)CN([C@@H](C)CO)C(=O)c2cc(NC(=O)Nc3ccc(F)cc3)ccc2O1
not listed: [9]
inactive: all other assays above

C[C@@H]1CN([C@H](C)CO)C(=O)c2cc(NS(=O)(=O)c3cccs3)ccc2O[C@@H](C)CCCCO[C@@H]1CN(C)Cc1ccc(C(F)(F)F)cc1
not listed: [9]
inactive: all other assays above

Cc1ccc(S(=O)(=O)Nc2ccc3c(c2)C(=O)N([C@H](C)CO)C[C@@H](C)[C@@H](CN(C)Cc2ccc4c(c2)OCO4)OCCCC[C@@H](C)O3)cc1
not listed: [7] | [9]
inactive: all other assays above
